Experiment [1] is described as follows: qHTS assay to identify small molecule agonists of the RXR signaling pathway - cell viability counter screen (AID 1159529). Further: nearly all actives have a fitted effect of over 50% in size. Further: potency means the concentration at half of the fitted maximal effect. In outline:
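RXR-alpha-UAS-bla HEK 293T cells in medium with 2% charcoal-stripped FBS were pre-incubated 5 hr, then compound-treated 16 hr at 37 C. Viability was read by CellTiter-Glo luminescence in the same wells as the beta-lactamase assay, with tetraoctyl ammonium bromide as positive control.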
On the technique in general: Quantitative high-throughput screening tests each substance at several concentrations.

Experiment [2] in a line: qHTS assay to identify small molecule antagonists of the retinoid acid receptor (RAR) signaling pathway - cell viability counter screen (AID 1159551). Further: nearly all actives have a fitted effect of over 35% in size. In outline:
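Cytotoxicity counter screen: ATP content quantified by CellTiter-Glo luminescence in C3RL4 cells treated 6 hr at 37 C with compound and retinol (1 uM final). Cells plated at 1,000/well and cultured overnight before dosing.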

A short description of experiment [3]: qHTS assay to identify small molecule antagonists of the retinoic acid receptor (RAR) signaling pathway (AID 1159552; further: nearly all actives have a fitted effect of over 50% in size; further: potency means the concentration at half of the fitted maximal effect). The essentials: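 Retinol signaling pathway inhibitors screened in C3RL4 RARE-luciferase reporter cells seeded overnight at 37 C, then compounds added with 1 uM (final) retinol as pathway substrate. After 6 hr at 37 C, luciferase luminescence read after 30 min at room temperature.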

Experiment [4] can be described thus: qHTS assay to identify small molecule agonists of the retinoic acid receptor (RAR) signaling pathway (AID 1159553). Further: potency means the concentration at half of the fitted maximal effect. The note with it: C3RL4 RARE luciferase reporter, agonist, 6 h; activation: at 73.3 µM (top of the series) unless noted. The essentials:
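Luminescence was measured 30 min after luciferase reagent addition at room temperature. Before that, C3RL4 reporter cells (1,000 per well, plated overnight) were treated with compound for 6 hr at 37 C and 5% CO2.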

Experiment [5] can be described thus: qHTS assay to identify small molecule antagonists of the estrogen related receptor (ERR) signaling pathway from Tox21 library - cell viability counter screen (AID 1224834). Further: nearly all actives have a fitted effect of over 30% in size. Further: potency means the concentration at half of the fitted maximal effect. In outline: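 CellTiter-Fluor fluorescence, read after 30 min at 37 C, measures viability of ERR cells. Cells plated at 2,000/well and incubated 6 h before pin-tool compound addition, then exposed 17.5 hours at 37 C.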

Experiment [6] deals with Luciferin 4-monooxygenase (Photinus pyralis) (UniProt P08659). Kind of experiment: qHTS assay to identify small molecule inhibitors of firefly luciferase (AID 1224835). Further: nearly all actives have a fitted effect of over 25% in size. The essentials:
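Quantitative HTS format; KM concentrations of both substrates. Purified P. pyralis FLuc activity quantified from luminescence images.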

Experiment [7] in a line: qHTS assay to identify small molecule agonists of the constitutive androstane receptor (CAR) signaling pathway - cell viability counter screen (AID 1224836). Further: nearly all actives have a fitted effect of over 45% in size. Further: potency means the concentration at half of the fitted maximal effect. In outline: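 HepG2 cells stably carrying hCAR and a CYP2B6-2.2kb reporter; 15-concentration compounds plus PK11195 (final 0.75 uM), 23 hr at 37 C/5% CO2. Viability read by CellTiter-Fluor fluorescence.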
Experiment [8] is described as follows: qHTS assay to identify small molecule antagonists of the constitutive androstane receptor (CAR) signaling pathway - cell viability counter screen (AID 1224837). Further: nearly all actives have a fitted effect of over 45% in size. Further: potency means the concentration at half of the fitted maximal effect. The essentials:
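Cytotoxicity counter-screen: CellTiter-Fluor fluorescence after 23 h compound exposure (15-point qHTS) in double-stable HepG2-CYP2B6-hCAR cells, with 50 nM CITCO added.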

Experiment [9] has as its target Nuclear receptor subfamily 1 group I member 3 (Homo sapiens) (UniProt Q14994). Briefly: qHTS assay to identify small molecule antagonists of the constitutive androstane receptor (CAR) signaling pathway (AID 1224838).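 Further: HepG2 cells stably expressing hCAR with CYP2B6 luciferase reporter stimulated by CITCO; nearly all actives have a fitted effect of over 40% in size.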 Further: potency means the concentration at half of the fitted maximal effect. In outline:
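Antagonism measured as luciferase signal (ONE-Glo, 30 min, room temperature) in CAR-stimulated cells: HepG2-CYP2B6-hCAR double-stable line exposed 24 hr at 37 C to compound in a 15-point series plus 50 nM CITCO.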

Experiment [10] has the same target. Kind of experiment: qHTS assay to identify small molecule agonists of the constitutive androstane receptor (CAR) signaling pathway (AID 1224839). Further: nearly all actives have a fitted effect of over 15% in size. In outline: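 HepG2 cells stably co-transfected with hCAR and a CYP2B6-2.2kb luciferase reporter; compounds at 15 concentrations with 0.75 uM PK11195 present. After 24 hr at 37 C, luciferase read by ONE-Glo luminescence.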

The nature of experiment [11]: qHTS assay to identify small molecule antagonists of the estrogen related receptor signaling pathway with the pleiotropic PPARgamma coactivator (PGC) from Tox21 10K library - cell viability counter screen (AID 1224840; active means well fitted cell-killing curve with a large enough effect in the repeat runs, not every such curve was filed as active; further: nearly all actives have a fitted effect of over 40% in size; further: potency means the concentration at half of the fitted maximal effect). The essentials: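 Counter-screen for cytotoxicity: after 17.5 h compound exposure at 37 C, CellTiter-Fluor reagent added to PGC/ERR cells for 30 min and fluorescence read. Cells were seeded at 2,000 per well 6 h before dosing.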

Experiment [12] can be described thus: qHTS assay to identify small molecule antagonists of the estrogen related receptor signaling pathway with the pleiotropic PPARgamma coactivator (PGC) from Tox21 10K library (AID 1224841; call rule not given here; further: actives are mostly falling curves and most rising ones were filed inactive; nearly all actives have a fitted effect of over 50% in size; further: potency means the concentration at half of the fitted maximal effect). The essentials: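 Luminescence (One-Glo, 30 min at room temperature) after 18 h compound treatment at 37 C of PGC/ERR reporter cells plated at 2,000 cells/well and settled 6 h beforehand.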

In experiment [13] the target is Thyrotropin receptor (Homo sapiens) (UniProt P16473). Briefly: qHTS assay to identify small molecule agonists of the thyroid stimulating hormone receptor (TSHR) signaling pathway (AID 1224843; calls by dose curve; further: nearly all actives have a fitted effect of over 45% in size). In outline: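 Compounds are titrated over 15 concentrations, in triplicate, onto TSHR-HEK293 cells seeded at 800/well. Plates sit 30 min at room temperature before cAMP-d2 and anti-cAMP cryptate are added; signal is read after a further hour.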
Chain of Thyrotropin receptor (Homo sapiens) (P16473 whole entry, looked up): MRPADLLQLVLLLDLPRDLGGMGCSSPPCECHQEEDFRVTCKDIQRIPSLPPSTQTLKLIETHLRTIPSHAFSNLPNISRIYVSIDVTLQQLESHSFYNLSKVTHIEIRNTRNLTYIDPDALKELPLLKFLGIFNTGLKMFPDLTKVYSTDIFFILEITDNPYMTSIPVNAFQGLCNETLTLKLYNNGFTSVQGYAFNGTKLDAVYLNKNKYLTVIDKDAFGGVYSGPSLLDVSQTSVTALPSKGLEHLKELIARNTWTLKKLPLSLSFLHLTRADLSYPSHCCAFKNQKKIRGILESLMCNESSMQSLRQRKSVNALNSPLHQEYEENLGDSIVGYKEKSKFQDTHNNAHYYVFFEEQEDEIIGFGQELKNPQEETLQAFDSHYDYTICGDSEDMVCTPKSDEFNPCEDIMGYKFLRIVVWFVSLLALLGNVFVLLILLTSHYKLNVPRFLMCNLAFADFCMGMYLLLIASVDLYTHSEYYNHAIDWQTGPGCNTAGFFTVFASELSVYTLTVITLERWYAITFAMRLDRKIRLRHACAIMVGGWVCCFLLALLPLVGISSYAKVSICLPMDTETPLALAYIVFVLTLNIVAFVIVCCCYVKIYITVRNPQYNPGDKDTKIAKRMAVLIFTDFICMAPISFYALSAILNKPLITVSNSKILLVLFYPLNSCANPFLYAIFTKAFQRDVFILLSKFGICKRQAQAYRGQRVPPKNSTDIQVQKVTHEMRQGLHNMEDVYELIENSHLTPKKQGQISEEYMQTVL

Experiment [14] can be described thus: qHTS assay to identify small molecule antagonists of the estrogen related receptor (ERR) signaling pathway - cell viability counter screen (AID 1224818). In outline: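 Cytotoxicity counter screen: fluorescence from CellTiter-Fluor, added after 17.5 h compound exposure at 37 C and read 30 min later. ERR cell line seeded at 2,000 cells/well, preincubated 6 h before dosing.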

Experiment [15] can be described thus: qHTS assay to identify small molecule antagonists of the estrogen related receptor (ERR) signaling pathway (AID 1224819; further: nearly all actives have a fitted effect of over 50% in size). The essentials: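 LOPAC library screened for antagonism as reduced One-Glo luminescence in ERR reporter cells (2,000/well). Compounds were added after 6 h pre-incubation and left 18 h at 37C; reading followed a 30 min room-temperature reagent step.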

The nature of experiment [16]: qHTS assay to identify small molecule agonists of the estrogen related receptor (ERR) signaling pathway (AID 1224820). The essentials:
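After 6 h plating (2,000 cells/well) and 18 h compound treatment at 37 C, ERR cells were lysed with One-Glo and luminescence read after 30 min at room temperature.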

Experiment [17] concerns estrogen-related receptor alpha (ERRalpha) with PGC-1alpha coactivator, human. Briefly: qHTS assay to identify small molecule antagonists of the estrogen related receptor signaling pathway with the pleiotropic PPARgamma coactivator (PGC) (AID 1224821; calls by dose curve). In outline:
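Luminescence from One-Glo luciferase reagent (30 min, room temperature) measured after 18 h compound treatment at 37 °C. Cells carry the PGC/ERR reporter and were seeded 6 h prior to dosing.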

Experiment [18] can be described thus: qHTS assay to identify small molecule antagonists of the estrogen related receptor signaling pathway with the pleiotropic PPARgamma coactivator (PGC) cell viability counter screen (AID 1224822). The essentials: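 Viability counter-screen read by fluorescence intensity after 30 min with CellTiter-Fluor at 37 C; PGC/ERR reporter cells were exposed to compounds for 17.5 h at 37 C following a 6 h preincubation.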

Experiment [19] is described as follows: qHTS assay to identify small molecule agonists of the estrogen related receptor signaling pathway with the pleiotropic PPARgamma coactivator (PGC) (AID 1224823). The essentials: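 Luminescence from One-Glo reagent (30 min, room temperature) was read after 18 h compound treatment at 37 C of PGC/ERR cells plated 6 h beforehand; compounds delivered in DMSO by pin tool.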

A short description of experiment [20]: qHTS assay to identify small molecule agonists of the estrogen related receptor signaling pathway with the pleiotropic PPARgamma coactivator (PGC) from Tox21 10K library (AID 1224842). Further: nearly all actives have a fitted effect of over 15% in size. The essentials: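 PGC/ERR reporter cells (NTP line) were seeded 2,000 per well, rested 6 h at 37 C/5% CO2, then pin-dosed with compounds in DMSO for 18 h at 37 C; luciferase read by One-Glo luminescence after 30 min at room temperature.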

“And” between values parts separate entries of the source, which are not always exact repeats. Identical values can stand only once. Records with an inconclusive call do not appear. More than one record can exist for a structure, and the calls need not agree. The source made the active and inactive calls. Unless noted, the call rests on the fitted dose curve; in most records, active means well fitted curve in the direction sought with a large enough effect in the repeat runs; inconclusive means weak or mixed curves; inactive means no such curve, though single readings can be large; an effect the other way counts as inactive or inconclusive.

Chain of Luciferin 4-monooxygenase (Photinus pyralis) (P08659 whole entry, looked up): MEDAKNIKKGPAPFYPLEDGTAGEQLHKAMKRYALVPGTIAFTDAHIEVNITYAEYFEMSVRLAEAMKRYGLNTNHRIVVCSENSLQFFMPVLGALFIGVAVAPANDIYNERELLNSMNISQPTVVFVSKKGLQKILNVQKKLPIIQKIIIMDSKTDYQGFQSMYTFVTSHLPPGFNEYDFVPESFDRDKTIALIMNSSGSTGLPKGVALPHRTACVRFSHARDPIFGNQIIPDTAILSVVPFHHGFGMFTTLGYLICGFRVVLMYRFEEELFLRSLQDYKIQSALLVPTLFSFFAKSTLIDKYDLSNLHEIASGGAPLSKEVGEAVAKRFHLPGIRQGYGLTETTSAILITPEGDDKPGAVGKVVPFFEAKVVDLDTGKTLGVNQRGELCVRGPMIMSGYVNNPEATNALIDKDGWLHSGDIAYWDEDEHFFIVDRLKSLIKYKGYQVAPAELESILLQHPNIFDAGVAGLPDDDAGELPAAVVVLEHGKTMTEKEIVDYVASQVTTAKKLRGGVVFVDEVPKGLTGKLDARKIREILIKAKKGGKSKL
Chain of Nuclear receptor subfamily 1 group I member 3 (Homo sapiens) (Q14994 whole entry, looked up): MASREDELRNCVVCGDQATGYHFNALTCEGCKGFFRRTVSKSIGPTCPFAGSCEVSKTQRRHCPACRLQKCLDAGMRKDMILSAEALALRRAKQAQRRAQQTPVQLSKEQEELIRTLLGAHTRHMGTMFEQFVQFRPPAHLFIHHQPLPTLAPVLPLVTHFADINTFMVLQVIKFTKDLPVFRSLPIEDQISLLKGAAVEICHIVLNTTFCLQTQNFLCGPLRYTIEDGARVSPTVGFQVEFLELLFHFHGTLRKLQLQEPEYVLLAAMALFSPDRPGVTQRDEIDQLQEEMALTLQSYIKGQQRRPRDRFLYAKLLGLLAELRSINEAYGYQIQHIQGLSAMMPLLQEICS

Consider `N#CC(c1ccccc1)c1ccccc1`, for which the Potency result in experiment [1], in [2], in [3], in [4], in [5] and in [6] was “inactive” throughout. The Potency entry in [7], in experiment [8], in [9], in [10], in experiment [11] and in [12] was “inactive” in each case. For the same compound, the Potency result in experiment [13] is “inactive”.
With `C=CC(=O)OCC(CC)(COC(=O)C=C)COC(=O)C=C`, the Potency in experiment [1] is 15.9 µM (active) and 21.9 µM (active); in [3], 8.87 µM (active) and 15.4 µM (active); in [4], 2.23 µM (active); in experiment [5], 15.8 µM (active) and 17.2 µM (active); in experiment [7], 35.3 µM (active) and 30.6 µM (active); in [8], 28 µM (active) and 19.3 µM (active). For the same compound, the Potency is 28 µM (active) and 21.7 µM (active) in experiment [9]; 8.87 µM (active) and 12.2 µM (active) in experiment [11]; 17.7 µM (active) and 21.7 µM (active) in [12]. In addition, the Potency entry in [2], in experiment [6] and in experiment [10] was “inactive” each time.
Consider `O=C(O)c1nn(Cc2ccc(Cl)cc2Cl)c2ccccc12`, for which the Potency entry in experiment [1], in [2], in experiment [3], in experiment [4], in [15] and in experiment [17] was “inactive” each time. The Potency entry in experiment [18], in experiment [6], in experiment [7], in experiment [8], in experiment [9] and in experiment [10] was “inactive” each time. Further, the Potency result in experiment [11], in [20] and in experiment [13] was “inactive” in each case. Moreover, the compound was called inactive in experiment [14], in [16] and in experiment [19]. Besides, in experiment [12], the Potency is 68.1 µM (active) and inactive.
As to `CNC(=O)Oc1cccc2c1OC(C)(C)C2`, the Potency entry in experiment [1], in [2], in [3], in experiment [4], in [5] and in experiment [6] was “inactive” each time. In addition, the Potency result in experiment [7], in [8], in [9], in experiment [10], in experiment [11] and in experiment [12] was “inactive” in each case. In addition, the Potency result in [13] was “inactive”.
`CCOC(=O)c1ccccc1N`: the Potency entry in experiment [1], in experiment [2], in experiment [3], in [4], in experiment [5] and in experiment [6] was “inactive” throughout. For the same compound, the Potency entry in experiment [7], in experiment [8], in experiment [9], in experiment [10] and in experiment [11] was “inactive” each time.
`Oc1ccc(Cl)cc1Cl`: the Potency result in experiment [1], in experiment [2], in experiment [3], in experiment [4], in experiment [5] and in experiment [6] was “inactive” in each case. The Potency entry in experiment [7], in experiment [8], in [9], in [10], in experiment [11] and in [12] was “inactive” throughout. For the same compound, the Potency result in experiment [20] is “inactive”.
As to `CCCCCCCCCc1ccc(O)cc1`, the Potency in experiment [1] is 55.5 µM (active); in [4] it was 19.5 µM (active); in [5] it was 61.8 µM (active). Further, the Potency result in experiment [2], in [3], in [6], in experiment [7], in experiment [8] and in [9] was “inactive” throughout. For the same compound, in [13], the Potency entry is “inactive”.
Regarding `C[C@]12CCC(=O)C=C1CC[C@@H]1[C@@H]2CC[C@@]2(C)[C@H]1CC[C@]2(C)O`, the Potency result in experiment [1], in experiment [2], in [4], in [18], in experiment [5] and in experiment [6] was “inactive” in each case. For the same compound, the Potency entry in experiment [7], in experiment [8], in [9], in experiment [10], in experiment [11] and in experiment [13] was “inactive” throughout. Further, the Potency in experiment [3] was 43.6 µM (active). For the same compound, the compound was called inactive in experiment [14].

The record behind these values is PubChem BioAssay (Tox21).
